High-throughput results: PubChem BioAssay, National Center for Advancing Translational Sciences (NCATS)
KCNH2 3.1 inh: qHTS for Inhibitors of KCHN2 3.1: Mutant qHTS; Potassium voltage-gated channel subfamily H member 2, brain isoform KCNH2 3.1 (human); 0.95% of 340,000 active; activity change, % (tested at about 1.8 µM); U2OS KCNH2 3.1, thallium flux FluxOr; hits give low values; AID 720553, 2013;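 active means maximum activity change below -70%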;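 further: thallium influx rate constant from kinetic fluorescence after stimulation buffer; on the % scale 0 is the no-effect control and ±100 the full control effect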
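Thallium flux via FluxOr fluorescence (Red40 quencher, 45 min loading) in U2OS cells virally expressing the KCNH2 3.1 isoform (1.77 x 10^8 /mL virus, overnight at 37 C). Rate constants from 2-min kinetic reads post-stimulation, normalised to positive and negative controls.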
KCNH2 WT inh: qHTS for Inhibitors of KCHN2 3.1: Wildtype qHTS; Voltage-gated inwardly rectifying potassium channel KCNH2 (Homo sapiens), Q12809; U2OS, BacMam KCNH2, thallium flux FluxOr; hits give low values; activity change, % at 1.84 µM; 0.37% of 340,000 active; AID 720551, 2013;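 active means maximum activity change below -70%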; further: on the % scale 0 is the no-effect control and ±100 the full control effect
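U2OS cells transduced with wild-type KCNH2 virus are loaded with FluxOr dye for 45 min, and thallium flux is measured in kinetic reads before and after stimulation buffer. Rate constants are normalized to DMSO controls.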
p53 reactivator: qHTS assay for re-activators of p53 using a Luc reporter | H1299 p53-A138V BP100-luciferase reporter, luminescence, 24 h | Potency, µM (top dose mostly 92.2 µM), without a hit: at the highest dose activity change, positive = activation, hits mostly activators | 0.063% of 320,000 active; active means well fitted activation curve with a large enough effect; further: potency means the concentration at half of the fitted maximal effect; % of control where 0% means no effect; nearly all actives have a fitted effect of over 45% in size
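p53-null H1299 cells stably carrying temperature-sensitive p53-A138V and a BP100-luciferase reporter were pinned with compounds (4-point, 1:5 series) and held 24 hrs at 37 deg C. Luminescence was read 10 min after detection reagent.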
ClpP mod: qHTS Assay for Activators of ClpP; ATP-dependent Clp protease proteolytic subunit (Bacillus subtilis (strain 168)), P80244; purified B. subtilis ClpP, FRET peptide cleavage, 20 min; Potency, µM (top dose mostly 57.5 µM), inactives show top-dose activity change, negative = active; 1.9% of 340,000 active; active means well fitted falling curve with a large enough effect; further: potency means the concentration at half of the fitted maximal effect; the source files actives as falling curves though it sought activators and does not explain the sign; nearly all actives have a fitted effect of over 65% in size
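ClpP 10 microg/mL final, pH 8 Tris/KCl buffer with BSA, glycerol, Tween-20; compound pinned in; FRET-FV substrate; RT 20 min; Ex320/Em430; ΔFRET vs ADEP 5.8 microM, DMSO, no enzyme.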
TRPV1 potentiator: HTS Assay for Compounds that Act as Potentiators of the Vanilloid Receptor 1. Transient receptor potential cation channel subfamily V member 1 (Homo sapiens), Q8NER1. TRPV1-expressing cells, Fluo-8 calcium influx, capsaicin EC20 potentiation. potentiation, % at 8.33 µM. 0.02% of 320,000 active. AID 540277, 2011; in the data active means potentiation above about 80%; further: 0% is about no effect
Target sequence (Q8NER1 whole entry, looked up): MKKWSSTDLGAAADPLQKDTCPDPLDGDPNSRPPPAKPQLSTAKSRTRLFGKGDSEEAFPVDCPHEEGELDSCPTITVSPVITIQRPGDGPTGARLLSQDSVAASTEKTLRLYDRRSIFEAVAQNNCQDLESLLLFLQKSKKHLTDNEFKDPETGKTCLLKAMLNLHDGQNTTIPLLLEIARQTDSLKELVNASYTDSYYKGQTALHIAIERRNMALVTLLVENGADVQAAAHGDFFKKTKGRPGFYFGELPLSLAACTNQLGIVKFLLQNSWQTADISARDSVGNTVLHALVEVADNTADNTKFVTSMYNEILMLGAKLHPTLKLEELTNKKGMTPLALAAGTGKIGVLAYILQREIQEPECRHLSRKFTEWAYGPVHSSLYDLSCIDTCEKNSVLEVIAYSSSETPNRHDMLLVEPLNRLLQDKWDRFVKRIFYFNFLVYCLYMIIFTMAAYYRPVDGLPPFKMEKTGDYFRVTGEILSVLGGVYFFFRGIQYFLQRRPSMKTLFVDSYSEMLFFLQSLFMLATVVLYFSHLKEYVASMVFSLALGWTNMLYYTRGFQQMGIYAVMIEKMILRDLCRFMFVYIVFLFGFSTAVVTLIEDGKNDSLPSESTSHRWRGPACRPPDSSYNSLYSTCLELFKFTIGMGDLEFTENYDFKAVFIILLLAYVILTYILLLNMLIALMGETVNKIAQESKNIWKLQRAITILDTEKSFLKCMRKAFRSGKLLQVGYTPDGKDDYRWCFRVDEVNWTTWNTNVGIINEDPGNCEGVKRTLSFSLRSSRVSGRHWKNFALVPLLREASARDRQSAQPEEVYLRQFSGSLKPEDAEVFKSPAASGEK
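Fluo-8 calcium influx in TRPV1-expressing cells, kinetic read (ex 480/em 520 nm). Compound added and read 3 min for agonist activity, followed by capsaicin at EC20 final and 2 min further read for enhancement.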
TRPV1 ag: HTS Assay for Compounds that Act as Agonists of the Vanilloid Receptor 1; Transient receptor potential cation channel subfamily V member 1 (Homo sapiens), Q8NER1; TRPV1-expressing cells, Fluo-8 calcium influx, agonist mode; activation, % at 8.33 µM; 0.19% of 320,000 active; AID 540275, 2011; in the data active means activation above about 80%; further: 0% is about no effect
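TRPV1-expressing cells were cultured overnight at 35.5C and loaded with Fluo-8 calcium dye for 40 to 90 min at room temperature. After a 10 s baseline, compound was added and calcium influx was read kinetically for 3 min (ex 480/em 520 nm).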
* = called active by the depositor. This is a sample that favours compounds with a hit; in the whole collection about 2.6% have one here.

Screening COc1ccc(NC(=S)Nc2ccc3snnc3c2)cc1 returned KCNH2 3.1 inh -83*, KCNH2 WT inh 4, p53 reactivator 6%, TRPV1 potentiator 0 and TRPV1 ag -1.
`c1ccc(COc2ccc(OCCCN3CCCCC3)cc2)cc1` gave KCNH2 3.1 inh 3, KCNH2 WT inh 4, p53 reactivator inconclusive, ClpP mod -4%, TRPV1 potentiator -3 and TRPV1 ag 6.
For Cc1ccc(Cn2c(=O)n(Cc3ccccc3)c(=O)c3oc4ccccc4c32)cc1 the results were ClpP mod -20%.
`N#Cc1nc(-c2ccc(COc3ccc(Cl)cc3)o2)oc1N1CCN(c2ccccc2)CC1` gave ClpP mod -8%.
Screening NC(=O)[C@H]1CC2(CC(c3cccc(NC(=O)COc4ccc(Cl)cc4)c3)=NO2)CN1C(=O)c1ccc(Cl)cc1 (stereo partly drawn) returned KCNH2 3.1 inh -91*, KCNH2 WT inh -43, p53 reactivator 2%, ClpP mod -4%, TRPV1 potentiator -17 and TRPV1 ag 2.
COc1ccc(-n2c(N)c(C(=O)NCc3ccco3)c3nc4ccccc4nc32)cc1 was read as KCNH2 3.1 inh 9, KCNH2 WT inh 8, p53 reactivator -5%, ClpP mod 32µM*, TRPV1 potentiator 7 and TRPV1 ag 8.
For NC(=O)c1c(NC(=O)COC(=O)c2ccc(S(=O)(=O)Nc3ccccc3)cc2)sc2c1CCCC2 the results were KCNH2 3.1 inh -23, KCNH2 WT inh -18, p53 reactivator -4%, ClpP mod 20µM*, TRPV1 potentiator 2 and TRPV1 ag 9.
For CC(=O)Nc1ccc(Sc2ncccc2C(=O)Nc2ccc(OC(F)(F)F)cc2)cn1 the results were KCNH2 3.1 inh -86*, KCNH2 WT inh 1, p53 reactivator -6%, ClpP mod 1%, TRPV1 potentiator 9 and TRPV1 ag -4.
For COCCCNC(=O)c1c(N)n(-c2ccc(S(N)(=O)=O)cc2)c2nc3ccccc3nc12 the results were KCNH2 3.1 inh 3, KCNH2 WT inh -27, p53 reactivator 0%, ClpP mod 16µM*, TRPV1 potentiator -8 and TRPV1 ag -1.
`Cc1nc(N)c(C#N)c(-c2ccccc2)c1C` gave KCNH2 3.1 inh -6, KCNH2 WT inh -2, p53 reactivator -9%, ClpP mod -17%, TRPV1 potentiator -3 and TRPV1 ag -6.
Oc1ccc(Nc2nc(-c3ccccc3O)nc3ccccc23)cc1 was read as KCNH2 3.1 inh -118*, KCNH2 WT inh 13, p53 reactivator -1%, ClpP mod 2%, TRPV1 potentiator -2 and TRPV1 ag 27.
COc1ccc(CCNC(=O)c2ccc(Cn3c(SCc4ccccc4)nc4cccnc43)cc2)cc1 was read as ClpP mod 32µM*.
`N#Cc1cnc2c(-c3ccccc3)c(-c3ccccc3)nn2c1N` gave KCNH2 3.1 inh -6, KCNH2 WT inh -5, p53 reactivator 0%, ClpP mod 32µM*, TRPV1 potentiator inconclusive and TRPV1 ag 7.
O=c1c2cccnc2[nH]c(=S)n1CCCN1CCN(c2ccccc2F)CC1 was read as KCNH2 3.1 inh -8, KCNH2 WT inh 17, p53 reactivator -4%, ClpP mod -2%, TRPV1 potentiator 5 and TRPV1 ag 2.
Screening COc1cccc(CC2(CO)CCCN(Cc3ccc(OC)c(C)c3OC)C2)c1 (stereo not drawn) returned KCNH2 3.1 inh -113*, KCNH2 WT inh -79*, p53 reactivator 7%, ClpP mod -2%, TRPV1 potentiator -9 and TRPV1 ag 5.
For CC(=O)c1ccc(NC(=O)CN(C)S(=O)(=O)c2cccc3nsnc23)cc1 the results were ClpP mod -1%.
For CC(=O)Nc1cccc(-c2cn3ccc(C)cc3n2)c1 the results were KCNH2 3.1 inh 1, KCNH2 WT inh 15, p53 reactivator 2%, ClpP mod 3%, TRPV1 potentiator 11 and TRPV1 ag -2.
